Compounds without any hit were thinned out: in the full panel of roughly 83,000, 20% have a hit.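 Interpretation: 100, growth as untreated; towards 0, rising growth inhibition; 0, no net growth; 0 to -100, cell death. Compounds scoring below 10 were considered active.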 The source made the active and inactive calls.
Assays:
Assay in all cases: NCI-60 one-dose screen, 48 h (100 = growth as untreated, 0 = no growth, -100 = all killed)
Conditions in all cases: 10 µM
NCI-H23 lung = tested on: NCI-H23 lung
NCI-H226 lung = tested on: NCI-H226 lung
NCI-H322M lung = tested on: NCI-H322M lung
HOP-62 NSCLC = tested on: HOP-62 NSCLC
NCI-H460 lung = tested on: NCI-H460 lung
HOP-92 NSCLC = tested on: HOP-92 NSCLC
NCI-H522 lung = tested on: NCI-H522 lung
A549/ATCC NSCLC = tested on: A549/ATCC NSCLC
786-0 renal = tested on: 786-0 renal
COLO 205 colon = tested on: COLO 205 colon

Measured: growth

O=C1C(Cl)=C(Cl)C(Cl)(Cl)C(Cl)C1(Cl)Cl (stereo unspecified)
inactive: NCI-H23 lung 106% | NCI-H226 lung 105% | NCI-H322M lung 103% | HOP-62 NSCLC 98.5% | NCI-H460 lung 118% | HOP-92 NSCLC 104% | NCI-H522 lung 89.3% | A549/ATCC NSCLC 105% | 786-0 renal 102%

Cc1cc(Cl)ccc1NC(=O)/C(Cl)=C1/Sc2ccccc2NC1=O
inactive: NCI-H23 lung 88.4% | NCI-H226 lung 90.3% | NCI-H322M lung 102% | HOP-62 NSCLC 91% | NCI-H460 lung 99.4% | HOP-92 NSCLC 70.5% | NCI-H522 lung 104% | A549/ATCC NSCLC 112% | 786-0 renal 92.9%

N#CC(=C1C=CC(=NO)C=C1)c1ccccc1
inactive: NCI-H23 lung 35.3% | NCI-H226 lung 44.5% | NCI-H322M lung 66.3% | NCI-H522 lung 39% | A549/ATCC NSCLC 34%
active: HOP-62 NSCLC 6.93% | NCI-H460 lung 1.48% | HOP-92 NSCLC -7.52% | 786-0 renal 6.67%

CC[C@@]1(OC(=O)CN(C)C)C(=O)OCc2c1cc1n(c2=O)Cc2cc3c(N)cccc3nc2-1
inactive: COLO 205 colon 17.5%
active: NCI-H23 lung -26.7% | NCI-H226 lung -13.4% | NCI-H322M lung -18.6% | HOP-62 NSCLC -5.79% | NCI-H460 lung -5.75% | NCI-H522 lung -26% | A549/ATCC NSCLC 4.76% | 786-0 renal 0.893%

CCC(C)(c1ccc(O)c(C)c1)c1ccc(O)c(C)c1
inactive: NCI-H23 lung 91.9% | NCI-H226 lung 101% | NCI-H322M lung 318% | HOP-62 NSCLC 84.5% | NCI-H460 lung 97.3% | HOP-92 NSCLC 82.4% | NCI-H522 lung 75.9% | A549/ATCC NSCLC 83.4% | 786-0 renal 63.5%

S=C1SCN(CCc2ccccc2)CN1CCc1ccccc1
inactive: NCI-H23 lung 96.5% | NCI-H226 lung 99.4% | NCI-H322M lung 86.5% | HOP-62 NSCLC 87.6% | NCI-H460 lung 108% | NCI-H522 lung 58.6% | A549/ATCC NSCLC 90.8% | 786-0 renal 117%

CN(C)CCNc1cccc2sc3ccc(O)cc3c(=O)c12
inactive: NCI-H23 lung 54.6% | NCI-H226 lung 74% | NCI-H322M lung 59.1% | HOP-62 NSCLC 46.2% | NCI-H460 lung 16% | HOP-92 NSCLC 31.9% | A549/ATCC NSCLC 17.3% | 786-0 renal 63.3%

COc1ccc2c(c1)[nH]c1c(/C=C/c3ccccc3)nccc12
inactive: NCI-H23 lung 60.8% | NCI-H226 lung 73% | NCI-H322M lung 70.5% | HOP-62 NSCLC 71.8% | NCI-H460 lung 56.2% | NCI-H522 lung 40.3% | A549/ATCC NSCLC 87.3% | 786-0 renal 62.9%

COc1cc(N)ccc1Nc1c2ccccc2nc2ccccc12
active: NCI-H460 lung 4.72%
inactive: NCI-H23 lung 91.8% | NCI-H226 lung 73.3% | NCI-H322M lung 83.6% | HOP-62 NSCLC 83.6% | A549/ATCC NSCLC 40.8% | 786-0 renal 69.4%

O=Nc1ccc(Nc2ccccc2)cc1
inactive: NCI-H23 lung 89% | NCI-H226 lung 92.8% | NCI-H322M lung 98.5% | HOP-62 NSCLC 111% | NCI-H460 lung 97.8% | HOP-92 NSCLC 26% | NCI-H522 lung 66.8% | 786-0 renal 80%

O=C(NC(=S)Nc1ccccn1)c1ccccc1
inactive: NCI-H23 lung 75.7% | NCI-H226 lung 91.1% | NCI-H322M lung 85.5% | HOP-62 NSCLC 106% | NCI-H460 lung 94% | HOP-92 NSCLC 79.5% | NCI-H522 lung 82.1% | A549/ATCC NSCLC 101% | 786-0 renal 90.1% | COLO 205 colon 101%

Nc1nc(N)c2cc(Sc3ccc4ccccc4c3)ccc2n1
inactive: NCI-H23 lung 43.1% | NCI-H226 lung 57.7% | NCI-H322M lung 48% | HOP-62 NSCLC 65% | NCI-H460 lung 16.1% | HOP-92 NSCLC 30.3% | NCI-H522 lung 31.4% | A549/ATCC NSCLC 15.2% | 786-0 renal 23%

CCOC(=O)[C@]1(Br)CC[C@@]1(Br)C(=O)OCC
active: NCI-H522 lung -6.96%
inactive: NCI-H23 lung 109% | NCI-H226 lung 91.8% | NCI-H322M lung 92.8% | HOP-62 NSCLC 127% | NCI-H460 lung 117% | HOP-92 NSCLC 109% | 786-0 renal 118%

O=C1c2ccccc2CCC1(Br)Br
inactive: NCI-H23 lung 28.9% | NCI-H226 lung 27.1% | NCI-H322M lung 100% | HOP-62 NSCLC 96.5% | NCI-H460 lung 95% | A549/ATCC NSCLC 96% | 786-0 renal 14.8%
active: NCI-H522 lung -70.8%

ClCCn1c(CCl)nc2ccc(Cl)cc21
active: NCI-H23 lung -17.1% | NCI-H460 lung 0.311% | HOP-92 NSCLC -57.2% | NCI-H522 lung -73.2% | A549/ATCC NSCLC -12.5% | 786-0 renal -59.9%
inactive: NCI-H322M lung 99.5%

COc1ccc2oc(-c3ccc(Cl)cc3)c(N3CCN(C)CC3)c2c1
active: NCI-H460 lung -62.6% | HOP-92 NSCLC -17.1% | NCI-H522 lung -78.2%
inactive: NCI-H23 lung 73.6% | NCI-H226 lung 91% | NCI-H322M lung 113% | HOP-62 NSCLC 51.9% | A549/ATCC NSCLC 39.6% | 786-0 renal 27.2%

CN(CC(=O)O)c1ccc(/C=C/c2ccnc3ccccc23)cc1
inactive: NCI-H23 lung 99% | NCI-H226 lung 60.8% | NCI-H322M lung 98.7% | HOP-62 NSCLC 83.5% | NCI-H460 lung 94.5% | HOP-92 NSCLC 46.2% | NCI-H522 lung 78.1% | A549/ATCC NSCLC 74.3% | 786-0 renal 95.8%

CCC(=O)Oc1ccc(/C=N/NC(N)=S)nc1
inactive: NCI-H23 lung 26.7% | NCI-H226 lung 79.1% | NCI-H322M lung 46% | HOP-62 NSCLC 36.4% | NCI-H460 lung 52% | HOP-92 NSCLC 68.5% | NCI-H522 lung 39.4% | A549/ATCC NSCLC 98.8% | 786-0 renal 23.6%

COc1cccc(C(c2cc3c(cc2O)OCO3)N2CCOCC2)c1OC (stereo unspecified)
inactive: NCI-H23 lung 109% | NCI-H226 lung 99.6% | NCI-H322M lung 101% | HOP-62 NSCLC 101% | NCI-H460 lung 104% | HOP-92 NSCLC 99.6% | NCI-H522 lung 94.8% | A549/ATCC NSCLC 99.9% | 786-0 renal 101%

O=C(CNS(=O)(=O)Cc1ccccc1)NNc1ccccc1
inactive: NCI-H23 lung 92.3% | NCI-H226 lung 72.9% | NCI-H322M lung 75% | HOP-62 NSCLC 46.3% | NCI-H460 lung 29.4% | HOP-92 NSCLC 101% | NCI-H522 lung 41% | A549/ATCC NSCLC 55.8% | 786-0 renal 76.6%

N#C/C(=C/N1C(=O)/C(=C/c2ccc([N+](=O)[O-])cc2)SC1=S)c1nc2ccccc2s1
inactive: NCI-H23 lung 89.1% | NCI-H226 lung 63.8% | NCI-H322M lung 88.1% | HOP-62 NSCLC 82.4% | NCI-H460 lung 90.3% | HOP-92 NSCLC 66.8% | NCI-H522 lung 78.7% | A549/ATCC NSCLC 91.4% | 786-0 renal 94.8%

CC1CCC2(C(=O)O)CCC3(C)C(=CCC4C5(C)CC(O)C(O)C(C)(CO)C5C(O)CC43C)C2C1C (stereo unspecified)
inactive: NCI-H23 lung 94.6% | NCI-H226 lung 115% | NCI-H322M lung 98.7% | HOP-62 NSCLC 111% | NCI-H460 lung 111% | HOP-92 NSCLC 79% | NCI-H522 lung 87.9% | A549/ATCC NSCLC 27% | 786-0 renal 110%

Cc1cc(C)c(N2C(=O)CC(Sc3ccccc3N)C2=O)c(C)c1 (stereo unspecified)
inactive: NCI-H23 lung 82.6% | NCI-H322M lung 112% | HOP-62 NSCLC 70.4% | NCI-H460 lung 95.6% | NCI-H522 lung 78.8% | A549/ATCC NSCLC 74.8% | 786-0 renal 112%

From PubChem BioAssay (NCI)
